Activity calls are given as the source filed them. How the source made its calls: active means hit-call score of the fitted dose curve at least 0.9, where 1 is the maximum; inactive means score below 0.9.
assay: ATG_MRE_CIS: Attagene CIS-FACTORIAL HepG2 Assay for human Metal Responsive Element (MRE) (AID 2282954); conditions: HepG2 MRE cis-reporter transcription, Attagene multiplex; actives raise or lower the signal
Description: ATG_CIS is a cell-based, multiplexed-readout assay that uses HepG2, a human liver cell line, with measurements taken at 24 hours after chemical dosing in a 24-well plate.ATG_MRE_CIS is one of 52 assay component(s) measured or calculated from the ATG_CIS assay. It is designed to make measurements of mRNA induction, a form of inducible reporter, as detected with fluorescence intensity signals by Reverse transcription polymerase chain reaction (RT-PCR) and Capillary electrophoresis technology.Data from the assay component ATG_MRE_CIS was analyzed into 1 assay endpoint. This assay endpoint, ATG_MRE_CIS, was analyzed with bidirectional fitting relative to DMSO as the negative control and baseline of activity. Using a type of inducible reporter, measures of mRNA for gain or loss-of-signal activity can be used to understand the reporter gene at the transcription factor-level as they relate to the gene MTF1. Furthermore, this assay endpoint can be referred to as a primary readout, because this assay has produced multiple assay endpoints where this one serves a reporter gene function. To generalize the intended target to other relatable targets, this assay endpoint is annotated to the dna binding intended target family, where the subfamily is zinc finger.
Human liver HepG2 cells are transiently transfected with multiple reporter transcription units (MRTUs) in 6-well plates using FuGene 6 reagent (Roche; 3 ml FuGene/1 mg DNA). The MRTU constructs are regulated by a cis-regulating element (promoter). […] A major difference between the CIS and TRANS system is that in CIS activities of endogenous TFs are measured, whereas the TRANS assay evaluates changes in activities of exogenous, chimeric NR-Gal4 proteins. […] At the end of 24 hour incubation, total RNA was isolated using TriZol reagent (Invitrogen). The isolated RNA is then reverse-transcribed using oligo(dT) primer and Mo-MLV reverse transcriptase (Invitrogen) with DNAse I (Ambion) treatment for 30 min. The one-tenth of the produced cDNA was amplified by PCR using Taq DNA polymerase (Invitrogen) and two reporter sequence-specific primers. The PCR products were fluorescently labeled by primer extension with 6-arboxyfluorescein (6-FAM) 5'-labeled reporter sequence-specific primer (2 min at 95 C, 20 s at 68 C and 10 min at 72 C) and these products were digested with 5U of HpaI (New England Biolabs) for 2h at 37 C. The fragments were purified using Qiaquick PCR columns (Qiagen), analyzed on an ABI 3130xL genetic analyzer (Applied Biosystems) with peak positions identified by using a set of X-rhodamine (ROX)-labeled MapMarker1000 molecular weight standards (BioVentures). The raw capillary electrophoresis data was processed using Attagraph software (Attagene).

SMILES | outcome | AC50
O=C1CCCCCCCCCCC(=O)OCCO1 | inactive | –
CCCCCCC(O)CO (stereo not given) | inactive | –
CCCOC(=O)CCCCC(=O)OCCC | inactive | –
COC(=O)C1=C(C)NC(C)=C(C(=O)OCC(C)C)C1c1ccccc1[N+](=O)[O-] (stereo not given) | inactive | –
Nc1nc2ccccc2[nH]1 | inactive | –
SCCc1cnccn1 | inactive | –
O=C(O)CC(C(=O)O)C(CC(=O)O)C(=O)O (stereo not given) | inactive | –
Nc1ccc(Cl)cc1Cl | inactive | –
Nc1ncn([C@@H]2O[C@H](CO)[C@@H](O)[C@H]2O)c(=O)n1 | inactive | –
O=Nc1ccc(O)cc1 | inactive | –
CCCCC(CC)CCC(CC(C)C)OS(=O)(=O)O (stereo not given) | inactive | –
O=C(O)c1cc2ccccc2nc1C(=O)O | inactive | –
O=c1[nH]nc(-c2ccc([N+](=O)[O-])o2)o1 | inactive | –
CCCCCCCCCCCCCOP(=O)(O)O | inactive | –
CCN(CCO)c1cccc(C)c1 | inactive | –
Cc1ccc2c(c1)C(=O)c1ccccc1C2=O | inactive | –
C=C1C2CCC(C2)C1(C)C (stereo not given) | inactive | –
CC(C)=CCCC(C)C=O (stereo not given) | inactive | –
C=C1[C@H]2CC[C@@H]3[C@H]2C(C)(C)CCC[C@]13C | inactive | –
O=C1c2cccc(O)c2C(=O)c2c(O)cc(CO)cc21 | inactive | –

SMILES | outcome | AC50
CC(C)c1ccc(C=O)cc1 | inactive | –
O=C1CCCCCCCCCCCCCCCO1 | – | 180 µM (active)
Cc1cccc(N)n1 | inactive | –
CC(C)(C)c1ccc(OC(=O)c2ccccc2O)cc1 | inactive | –
C[C@]12C=CC(=O)C=C1CC[C@@H]1[C@@H]2[C@@H](O)C[C@@]2(C)[C@H]1CC[C@]2(O)C(=O)CO | inactive | –
O=[N+]([O-])C1(Br)COCOC1 | inactive | –
c1cc(N(CC2CO2)CC2CO2)ccc1OCC1CO1 (stereo not given) | – | 31.7 µM (active)
O=c1[nH]c(=O)c2[nH]c(=O)[nH]c2[nH]1 | inactive | –
O=C1c2ccccc2C(=O)C1c1nc2ccccc2c(Br)c1O | inactive | –
CCCCC(CC)COCC1CO1 (stereo not given) | inactive | –
CCc1c(C(=O)O)c(=O)cnn1-c1ccc(Cl)cc1 | inactive | –
CC(C)(C)C(=O)CCc1ccc(Cl)cc1 | inactive | –
Cc1cccc(C(=O)O)c1 | inactive | –
O=C1C=CC(=O)O1 | inactive | –
Cn1c(=O)[nH]c2ncn(C)c2c1=O | inactive | –
CCOC(=O)CC(C(C)=O)C(C)=O | inactive | –
CCC(Cc1ccccc1)(C(=O)c1ccc(N2CCOCC2)cc1)N(C)C (stereo not given) | – | 52.7 µM (active)
c1cc(C(c2ccc(OCC3CO3)cc2)C(c2ccc(OCC3CO3)cc2)c2ccc(OCC3CO3)cc2)ccc1OCC1CO1 (stereo not given) | – | 50.2 µM (active)
CCCCCCCC/C=C\CCCCCCCC(=O)O | inactive | –
O=C(C=Cc1ccccc1)OCc1ccccc1 | inactive | –
